Our source for the growth values is PubChem BioAssay (NCI).

Compounds without any hit were thinned out: in the full panel of roughly 83,000, 20% have a hit.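 Single-dose data. Exposure time 48 hours. Values below 10 considered active.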 Values without a mark were called inactive. The source made the active and inactive calls.

Test systems include SR leukemia; RPMI-8226 leukemia; OVCAR-8 ovarian; OVCAR-5 ovarian; OVCAR-4 ovarian; SK-OV-3 ovarian; IGROV1 ovarian; OVCAR-3 ovarian; HS 578T breast; NCI/ADR-RES ovarian; T-47D breast; BT-549 breast; MDA-MB-435 melanoma; SW-620 colon; MCF7 breast; HCT-116 colon; HCC-2998 colon; KM12 colon.
What all share (assay): NCI-60 one-dose screen, 48 h (100 = growth as untreated, 0 = no growth, -100 = all killed)
Common to all, as to settings: 10 µM unless noted

Consider `N#C/C(=C\c1ccc(-c2ccc(Br)cc2)o1)c1nc(-c2ccco2)cs1`, for which the growth is 95.6% with SR leukemia; 61.4% in the assay on RPMI-8226 leukemia; 99.8% with OVCAR-8 ovarian; 63.4% in the assay on OVCAR-5 ovarian; -6.53% (active) in the assay with OVCAR-4 ovarian; 91% with SK-OV-3 ovarian. The growth in the assay on IGROV1 ovarian is 60.9%; in the assay with OVCAR-3 ovarian, 106%; in the assay with HS 578T breast, 100%; with NCI/ADR-RES ovarian, 99.8%; with T-47D breast, -26.4% (active); in the assay on BT-549 breast it was 98%. Further, the growth in the assay on MDA-MB-435 melanoma is 98.2%; in the assay with SW-620 colon it was 95.6%; in the assay on MCF7 breast, 15.4%; in the assay with HCT-116 colon, 95.6%; in the assay on HCC-2998 colon, 34.1%; with KM12 colon, 59.4%.

`CN1CCN(c2ccc3nc(-c4[nH]ncc4Nc4ncnc5[nH]ccc45)[nH]c3c2)CC1`: the growth in the assay with SR leukemia was -6.78% (active); in the assay with RPMI-8226 leukemia it was 101%; in the assay on OVCAR-8 ovarian it was 7.18% (active); in the assay on OVCAR-5 ovarian, 6.49% (active); in the assay with OVCAR-4 ovarian, -10.9% (active); in the assay with SK-OV-3 ovarian, 12.6%. Further, the growth is 0.386% (active) with IGROV1 ovarian; -0.64% (active) with OVCAR-3 ovarian; 15.8% with HS 578T breast; 80.4% in the assay with NCI/ADR-RES ovarian; -3.09% (active) in the assay on T-47D breast; -41.9% (active) with BT-549 breast. The growth in the assay on MDA-MB-435 melanoma is 0.107% (active); in the assay with SW-620 colon it was 3.78% (active); with MCF7 breast, 3.28% (active); with HCT-116 colon it was 2.16% (active); in the assay with HCC-2998 colon it was -23.2% (active); in the assay with KM12 colon, 10.2%.

Turning to `O=C1/C(=C\C(Cl)=C/c2ccc([N+](=O)[O-])cc2)SC(=S)N1CCc1ccc(O)cc1`, the growth with SR leukemia was 13.2%; in the assay on RPMI-8226 leukemia, -3.41% (active); in the assay with OVCAR-8 ovarian, 13.3%; in the assay on OVCAR-5 ovarian it was -33.9% (active); in the assay on OVCAR-4 ovarian it was 26.7%; in the assay with SK-OV-3 ovarian, 31.8%. Besides, the growth in the assay with IGROV1 ovarian was -67.9% (active); with OVCAR-3 ovarian, -53.6% (active); in the assay with HS 578T breast, 31.2%; with NCI/ADR-RES ovarian it was 9% (active); in the assay on T-47D breast it was -36.4% (active); with BT-549 breast, -51.8% (active). The growth in the assay on MDA-MB-435 melanoma is -1.96% (active); in the assay on SW-620 colon, -30.1% (active); in the assay on MCF7 breast it was -73.4% (active); in the assay with HCT-116 colon it was -77.2% (active); in the assay with HCC-2998 colon, -92.3% (active); in the assay with KM12 colon, -50.5% (active).

Take `CC(C)(C)c1nc(-c2ccc(O)c(O)c2)cs1`: the growth in the assay with SR leukemia is 26.9%; in the assay on RPMI-8226 leukemia it was 39.2%; in the assay with OVCAR-8 ovarian, 60.9%; in the assay on OVCAR-5 ovarian it was 91%; in the assay on OVCAR-4 ovarian, 76.2%; in the assay on SK-OV-3 ovarian, 90.6%. In addition, the growth was 43.8% in the assay with IGROV1 ovarian; 61.2% in the assay with OVCAR-3 ovarian; 85.9% in the assay with HS 578T breast; 35.5% in the assay with NCI/ADR-RES ovarian; 61.6% in the assay with T-47D breast; 63.3% in the assay with BT-549 breast. The growth in the assay with MDA-MB-435 melanoma was 36.6%; in the assay with SW-620 colon, 28.6%; in the assay on MCF7 breast, 83%; in the assay on HCT-116 colon it was 48.8%; with HCC-2998 colon it was 86.1%; with KM12 colon, 76.7%.

With `N=C(N)N=Nc1ccc(O)cc1`, the growth was 35.6% [100 µM] in the assay on SR leukemia; 65.7% [100 µM] in the assay on RPMI-8226 leukemia; 36.7% [100 µM] in the assay on OVCAR-8 ovarian; 116% [100 µM] in the assay with OVCAR-5 ovarian; 68.9% [100 µM] in the assay with OVCAR-4 ovarian; 106% [100 µM] in the assay with SK-OV-3 ovarian. Further, the growth with IGROV1 ovarian is 85% [100 µM]; in the assay on OVCAR-3 ovarian, 68.3% [100 µM]; with HS 578T breast, 60% [100 µM]; with NCI/ADR-RES ovarian it was 36.8% [100 µM]; in the assay on T-47D breast, 98.8% [100 µM]; with BT-549 breast, 19.3% [100 µM]. Further, the growth in the assay on MDA-MB-435 melanoma was 80.4% [100 µM]; in the assay on SW-620 colon, 58.9% [100 µM]; in the assay with MCF7 breast it was 9.71% [100 µM] (active); with HCT-116 colon, 48% [100 µM]; with HCC-2998 colon it was 54.6% [100 µM]; in the assay on KM12 colon it was 89.7% [100 µM].

For `Cc1ccsc1-c1ccc2c(c1)COC2(CCCN(C)C)c1ccc(F)cc1` (centres undefined), the growth with SR leukemia is -4.74% (active); with RPMI-8226 leukemia it was 19%; with OVCAR-8 ovarian, 71.9%; in the assay on OVCAR-5 ovarian, 72.1%; with OVCAR-4 ovarian, 54.4%; in the assay on SK-OV-3 ovarian, 79.1%. In addition, the growth with IGROV1 ovarian is 26.6%; in the assay with OVCAR-3 ovarian, 67.2%; in the assay on HS 578T breast it was 49%; in the assay on NCI/ADR-RES ovarian it was 72.4%; in the assay on T-47D breast, 48.7%; in the assay on BT-549 breast, 81.9%. Besides, the growth is 17.1% with MDA-MB-435 melanoma; 54.3% in the assay on SW-620 colon; 22.7% in the assay with MCF7 breast; 23.3% in the assay on HCT-116 colon; -48.4% (active) in the assay with HCC-2998 colon; 42.6% in the assay on KM12 colon.

Take `COc1cc(/C=N/Nc2ncnc3c2c(C)nn3-c2ccc(F)cc2)ccc1O`: the growth was 77% in the assay on SR leukemia; 92.5% in the assay on RPMI-8226 leukemia; 96.4% in the assay with OVCAR-8 ovarian; 131% with OVCAR-5 ovarian; 90.3% in the assay with OVCAR-4 ovarian; 99.2% in the assay with SK-OV-3 ovarian. Besides, the growth with IGROV1 ovarian is 79.5%; with OVCAR-3 ovarian it was 75.8%; in the assay on HS 578T breast, 99.1%; in the assay with NCI/ADR-RES ovarian, 95.7%; in the assay on T-47D breast, 79.8%; in the assay on BT-549 breast, 90.4%. Further, the growth in the assay on MDA-MB-435 melanoma is 95.4%; in the assay with SW-620 colon, 131%; with MCF7 breast, 85.3%; in the assay on HCT-116 colon it was 105%; in the assay on HCC-2998 colon it was 99.7%; in the assay with KM12 colon it was 71.9%.

Turning to `COc1cccc(-c2nn(-c3ccccc3)cc2-c2ccnc(NCCNS(=O)(=O)c3cccc(F)c3)c2)c1`, the growth in the assay with SR leukemia is 9.17% (active); in the assay with RPMI-8226 leukemia, 23.7%; in the assay with OVCAR-8 ovarian, 20.2%; in the assay with OVCAR-5 ovarian, 64.9%; in the assay on OVCAR-4 ovarian, 31.1%; in the assay on SK-OV-3 ovarian it was 46.6%. Further, the growth was 38% in the assay on IGROV1 ovarian; 40.4% in the assay on OVCAR-3 ovarian; 40.2% with HS 578T breast; 22.1% in the assay with NCI/ADR-RES ovarian; 6.41% (active) with T-47D breast; 46.9% with BT-549 breast. Further, the growth with MDA-MB-435 melanoma was 20%; with SW-620 colon, 46%; with MCF7 breast, 14.1%; in the assay with HCT-116 colon, 21.4%; in the assay on HCC-2998 colon it was 17.1%; in the assay on KM12 colon it was 19.6%.
